This note sets out measurements from PubChem BioAssay (NCI).

This is part of a sample that, as a whole, favours compounds with a hit. Of some 83,000 tested, about 20% had one in any assay.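 Step 1: grow cells in 96-well plates. Step 2: add test compound at a single concentration. Step 3: incubate 48 h. Step 4: record percent growth.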 Activity calls are given as the source filed them. How the source made its calls: active means growth percent below 10; inactive means the rest.

This experiment has as its system U251 CNS. Kind of experiment: NCI-60 one-dose screen, 48 h (100 = growth as untreated, 0 = no growth, -100 = all killed). The conditions noted are these: 10 µM unless noted.
Turning to `O=C1/C(=C\c2ccc(Br)o2)SC(=S)N1CCc1ccc(O)cc1`, the growth was 96.5% (inactive).
Take `N#CC1=C(N)Oc2ccc3ccccc3c2C1c1ccccc1` (centres undefined): the growth was 32.5% (inactive).
Turning to `N#CC1=C(N)Oc2ccc3ccccc3c2C1c1ccccc1Cl` (centres undefined), the growth is 37.2% (inactive).
For the compound `CCSc1sc(-c2ccc(C)cc2)nc1[P+](c1ccccc1)(c1ccccc1)c1ccccc1`, the growth was 9.48% (active).
As to `Fc1ccc2nc(-c3cc(-c4ccc5c(c4)OCO5)n[nH]3)[nH]c2c1`, the growth is 41.1% (inactive).
`CC(=O)c1c(C)[nH]c(-c2nc3ccc(N4CCN(C)CC4)cc3[nH]2)c1-c1ccc2c(c1)OCCO2`: the growth is 57.2% (inactive).
With `COc1cc2nc(Cl)nc(Nc3cccc(C(=O)/C=C/c4ccc(Br)cc4)c3)c2cc1OC` the figure was 80% (inactive).
With `COc1c(N)c2c(c([N+](=O)[O-])c1OC)C(=O)OC2`, the growth was 110% (inactive).
With `N#C/C(=C\c1ccc(-c2cccc(C(F)(F)F)c2)o1)c1nc(-c2ccco2)cs1`, the growth was 96.4% (inactive).
On to `C=C(C)[C@@H]1CC[C@]2(CN)CC[C@]3(C)[C@H](CC[C@@H]4[C@@](C)(CCCN)[C@H](C(=C)C)CC[C@]43C)[C@@H]12`, for which the growth was 74% (inactive).
For the compound `Nc1ccccc1NC(=O)c1ccc(CN2CCC/C(=C\c3ccccn3)C2=O)cc1`, the growth was 23.9% (inactive).
For the compound `O=c1c2sc3ncc(Br)cc3c2ncn1-c1cccc(Cl)c1`, the growth is 33.4% (inactive).
As for `CCN1CCN(C(=O)[C@]23CCC(C)(C)C[C@@H]2C2=CC[C@@H]4[C@@]5(C)C/C(=C/c6ccncc6)C(=O)C(C)(C)[C@@H]5CC[C@@]4(C)[C@]2(C)CC3)CC1`, the growth was -77.2% (active).
For the compound `Cc1ccc(-c2nc([P+](c3ccccc3)(c3ccccc3)c3ccccc3)c(N3CCOCC3)o2)cc1`, the growth is 12.4% (inactive).
With `CCCCn1c(-c2ccc(O)cc2)cn2c3c(=O)[nH]c(=O)n(C)c3nc12` the figure was 66.7% (inactive).
For the compound `CN(C)CCCC1(c2ccc(F)cc2)OCc2cc(-c3ccc(C(F)(F)F)nc3)ccc21` (centres undefined), the growth was 57.1% (inactive).
`Nc1c2c(nc3ccc(Cl)cc13)CC(c1ccc(O)cc1)CC2=O` (centres undefined): the growth was 47.2% (inactive).
With `N#Cc1c(-c2ccco2)nc2c(c(-c3ccccc3)nn2-c2ccccc2)c1-c1ccc(O)cc1` the figure was 61.6% (inactive).
With `COc1ccc(OC)c(-c2c(C#N)c(-c3ccco3)nc3c2c(-c2ccccc2)nn3-c2ccccc2)c1` the figure was 103% (inactive).
For the compound `N#CC1=C(N)Oc2c(c(N)nn2-c2ccccc2)C1c1ccc(Cl)cc1` (centres undefined), the growth is 94.9% (inactive).
The figure for `O=C(O)c1cccc2c1Cc1cc([N+](=O)[O-])ccc1-2` is 104% (inactive); for `CCN1CCN(C(=O)[C@]23CCC(C)(C)C[C@H]2C2=CC[C@@H]4[C@@]5(C)CC/C(=N/O)C(C)(C)[C@@H]5CC[C@@]4(C)[C@]2(C)CC3)CC1` it is 38% (inactive); for `Cc1ccc(NC2CC(=O)N(c3c(C)cc(C)cc3C)C2=O)c(C)c1` (centres undefined) it is 95.8% (inactive).
On to `NCCNc1nc(-c2ccccc2)nc2nc(-c3ccccc3)oc12`, for which the growth was 70.3% (inactive).
For the compound `CCCCCC1CCCCN1C(=O)OCC` (centres undefined), the growth is 96.7% (inactive).
The figure for `COc1ccc(-c2cc(/C=C/C(=O)c3ccc(N)cc3)[nH]n2)cc1` is 14.4% (inactive).
As for `COc1ccc2nc(-c3cc(-c4cc(OC)c(OC)c(OC)c4)n[nH]3)[nH]c2c1`, the growth was 39.3% (inactive).
For `COc1ccc(/C=C(\C#N)c2cc3ccccc3n2S(C)(=O)=O)cc1`, the growth was 96.8% (inactive).
On to `CC1c2ccccc2N(S(=O)(=O)c2ccccc2)C1C` (centres undefined), for which the growth is 88% (inactive).
With `CC1(C)CC[C@]2(C(=O)NCCNCCN)CC[C@]3(C)C(=CC[C@@H]4[C@@]5(C)CCC(=O)C(C)(C)[C@@H]5CC[C@]43C)[C@@H]2C1` the figure was -69.7% (active).
Turning to `C=C(C)[C@@H]1CC[C@]2(C)[C@H](CC[C@@H]3[C@H]4[C@H]5OC[C@@]4(CCC5(C)C)CC[C@]32C)[C@@]1(C)CCCN`, the growth is -19.2% (active).
Take `COc1cc2nc(Cl)nc(Nc3cccc(C(=O)/C=C/c4ccc(F)cc4)c3)c2cc1OC`: the growth was 32.6% (inactive).
Consider `CC[C@H](CC[C@@H](C)[C@H]1CC[C@H]2[C@@H]3/C(=C/c4cccnc4)C(=O)C4=CC(=O)CC[C@]4(C)[C@H]3CC[C@]12C)C(C)C`, for which the growth was 0.689% (active).
With `COc1ccc(CCN2C(=O)C(C)(C)SC2=S)cc1OC` the figure was 100% (inactive); with `C=C(C)[C@@H]1CC[C@]2(C(=O)N3CCN(C)CC3)CC[C@]3(C)[C@H](CC[C@@H]4[C@@]5(C)C/C(=C/c6ccc(C(F)(F)F)cc6)C(=O)C(C)(C)[C@@H]5CC[C@]43C)[C@@H]12`, 87.1% (inactive).
Regarding `Cc1nc([P+](c2ccccc2)(c2ccccc2)c2ccccc2)c(Sc2sc(-c3ccccc3)nc2[P+](c2ccccc2)(c2ccccc2)c2ccccc2)o1`, the growth is 14.3% (inactive).
For `O=C1NC(=Nc2ccc(S(=O)(=O)Nc3nccs3)cc2)S/C1=C\c1coc2ccccc2c1=O`, the growth is 102% (inactive).
Consider `Cc1ccc(Sc2sc(-c3ccccc3)nc2[P+](c2ccccc2)(c2ccccc2)c2ccccc2)cc1`, for which the growth is 13.8% (inactive).
In the case of `Clc1ccccc1-c1nc(Nc2nc3ccccc3s2)nc(C(Cl)(Cl)Cl)n1`, the growth is 20.5% (inactive).
